Screening results as filed in PubChem BioAssay.
Most compounds without a hit are left out; they make up all but 4.5% or so of the library.
ERK AVP inh – qHTS Assay for Inhibitors of the ERK Signaling Pathway using a Homogeneous Screening Assay; HEK293-V1b, vasopressin-stimulated pERK AlphaScreen; Potency, µM (series often up to 57.5 µM), inactives show at the top dose activity, negative = inhibition, hits mostly inhibitors; 72,000 compounds, 0.99% hits; further: on the % scale 0 is the no-effect control and ±100 the full control effect; nearly all actives have a fitted effect of over 55% in size
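qHTS, compounds titrated on V1b-expressing HEK293 cells. Preincubation 30 min at 37C, vasopressin 25 nM for 5 min, lysis 10 min, bead incubation 5 hr at room temperature.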
HEK293 cAMP ctrl – qHTS Assay for Agonists of the Thyroid Stimulating Hormone Receptor: Activators of Intracellular cAMP Concentrations in Parental HEK 293. parental HEK293 CNG cAMP sensor, membrane potential fluorescence. Potency, µM (doses to about 57.1 µM), inactives show at the top dose activation, most hits filed as activators. 73,000 compounds, 2.5% hits; further: % of control where 0% means no effect; nearly all actives have a fitted effect of over 55% in size
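Parental HEK 293 cells stably expressing a cAMP-gated CNG channel were loaded with membrane potential dye containing 100 uM RO 20-1724 for 60 min. Compound added for 30 min; depolarization read as fluorescence intensity at 590 nm.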
Caspase-7 inhib – qHTS Assay for Allosteric/Competitive Inhibitors of Caspase-7; 75,000 compounds, 0.02% hits; P55210; recombinant caspase-7, Ac-DEVD-AFC fluorescence rate; Potency, µM (doses to about 57.5 µM), for the others: top-dose activity change, negative = inhibition, usual class: inhibitors; active means well fitted inhibition curve with a large enough effect in the main read-out, with a control signal flat, not every such curve was filed as active; inconclusive means small, poorly fitted or top-dose-only effect, or a change in a side signal; further: % of control where 0% means no effect
GBA mod – Glucocerebrosidase | Lysosomal acid glucosylceramidase (Homo sapiens), P04062 | purified enzyme, resorufin glucoside fluorescence (screen aimed at inhibitors), 20 min | Potency, µM | 48,000 compounds, 1.1% hits; in the data active means potency below about 15 µM; inconclusive means mostly about 16 µM to 33 µM;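 further: the screen sought inhibitors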
Target sequence (P04062 whole entry, looked up): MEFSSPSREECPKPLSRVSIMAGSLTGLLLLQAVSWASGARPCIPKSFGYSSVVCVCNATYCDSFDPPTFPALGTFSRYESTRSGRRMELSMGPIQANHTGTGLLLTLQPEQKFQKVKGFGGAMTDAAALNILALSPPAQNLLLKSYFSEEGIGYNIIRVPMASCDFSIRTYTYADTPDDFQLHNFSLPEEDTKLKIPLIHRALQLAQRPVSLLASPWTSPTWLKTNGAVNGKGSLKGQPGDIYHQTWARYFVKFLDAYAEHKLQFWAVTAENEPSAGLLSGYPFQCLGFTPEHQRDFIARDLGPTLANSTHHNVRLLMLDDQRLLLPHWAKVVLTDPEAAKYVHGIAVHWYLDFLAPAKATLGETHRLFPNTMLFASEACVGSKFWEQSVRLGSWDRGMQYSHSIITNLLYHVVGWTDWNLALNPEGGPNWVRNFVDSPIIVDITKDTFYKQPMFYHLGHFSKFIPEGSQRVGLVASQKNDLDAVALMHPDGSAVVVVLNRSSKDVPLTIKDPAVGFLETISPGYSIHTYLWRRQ
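Normal human glucocerebrosidase (0.2 nM final) was assayed with resorufin β-D-glucopyranoside (30 uM final) in 50mM citric acid/KH2PO4, 10mM sodium taurocholate, 0.01% tween-20, pH 5.9. Compounds were titrated; fluorescence (Ex 548, Em 600) read after 20 min at RT.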
TSHR agonist – qHTS Assay for Agonists of the Thyroid Stimulating Hormone Receptor; Potency, µM (titrated, usually from 57.1 µM), without a hit: top-dose activation, most hits filed as activators; 73,000 compounds, 0.48% hits; Thyrotropin receptor (Homo sapiens), P16473; HEK293-CNG-TSHR cells (CNG channel as cAMP sensor), membrane potential dye, cAMP; active means well fitted activation curve with a large enough effect in the main read-out, with a control signal flat, not every such curve was filed as active; inconclusive means small, poorly fitted or top-dose-only effect, or a change in a side signal; inactive means no such curve, though single readings can be large or run the other way; % of control where 0% means no effect;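 further: the control signal comes from parental cells without the receptor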
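HEK 293 cells stably expressing TSHR and a modified CNG channel, with CNG-only parental cells as counterscreen, were preloaded 60 min at room temperature with membrane potential dye containing 100 uM RO 20-1724. Compound exposure was 30 min, and depolarization was read as fluorescence at 590 nm.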
Casp1 inh – qHTS Assay for Allosteric/Competitive Inhibitors of Caspase-1; P29466; Caspase-1 enzyme, Ac-WEHD-AFC fluorogenic rate; Potency, µM (highest dose often 57.5 µM), for inactives: at the top dose activity change, negative = inhibition, most hits filed as inhibitors; 75,000 compounds, 0.03% hits;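 further: plate controls were vehicle for no effect and no substrate for full effect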
Starred values were filed as active, the others as inactive; i = inactive; u = inconclusive; x = no result given; [ ] = another dose, or the depositor's remark. Unless noted, the call rests on the fitted dose curve; in most records, active means well fitted curve in the direction sought with a large enough effect; inconclusive means small, poorly fitted or top-dose-only effect, or another doubt; inactive means no such curve, though single readings can be large; an effect the other way counts as inactive or inconclusive. Potency means the concentration at half of the fitted maximal effect.

SMILES | ERK AVP inh | HEK293 cAMP ctrl | Caspase-7 inhib | GBA mod | TSHR agonist | Casp1 inh
Cc1ccc(Nc2nc(N)nc(CN3CCCCCC3)n2)c(C)c1 | u | 5.8% | -2.7% | x | 12.1% | -1.2%
CN(C)c1ncnc2ccc(-c3cccc(C#N)c3)cc12 | -18.4% | 6.1% | -3.4% | x | 11.8% | -1.8%
O=C(NCc1ccc2c(c1)OCO2)c1ccc2snnc2c1 | 0.9% | 7.94µM* | 3.7% | >76.9 | u | 5.9%
O=C(c1ccncc1)N1CCC[C@@]2(CCN(C(c3ccccc3)c3ccccc3)C2)C1 | 4.7% | 3.98µM* | -2.1% | x | u | -3.7%
COc1cccc(-c2cc(C(=O)Nc3cccc(O)c3)no2)c1 | 22.5% | 26.6% | -1.0% | 14.6* | 17.0% | -1.6%
CCNc1nc(NC(C)C)nc(N(C#N)CCOc2ccc(Cl)cc2Cl)n1 | 45.8% | 31.6µM* | -15.1% | >76.9 | u | -9.3%
O=C(CSc1nnc(C2CCCCC2)n1Cc1ccccc1)NCc1ccco1 | 6.6% | 12.6µM* | -1.2% | >76.9 | u | 1.4%
Cc1cccc(Nc2nc(N)nc(CN3CCN(Cc4ccc5c(c4)OCO5)CC3)n2)c1 | -21.7% | 20.5% | 0.4% | 9.79* | 12.7% | 0.3%
N=C(N)N | 4.7% | x | -0.2% | x | x | -1.0%
COc1ccccc1-n1c(SCC(=O)NC(C)(C)C)nc(O)cc1=O | 7.4% | 2.5% | -0.9% | >76.9 | -1.5% | -0.7%
Cc1csc(NC(=O)CSCC(=O)Nc2ccccc2)n1 | 31.6µM* | u | -1.7% | >76.9 | u | -0.4%
CCNc1nc(NC(C)C)nc(N(C#N)Cc2ccccc2)n1 | u | 18.8% | -2.9% | >76.9 | 24.4% | -2.7%
Cc1ccc2cc(CN(Cc3ccco3)C(=O)C3CCCCC3)c(=O)[nH]c2c1C | 10.0% | 20µM* | -1.0% | >76.9 | u | 1.5%
CCOC(=O)c1c(C)[nH]c(C(=O)COC(=O)c2ccncc2)c1C | -16.0% | 3.8% | 4.3% | >76.9 | 0.0% | -1.4%
Cc1cc2oc(=O)cc(CN3CCN(Cc4ccccc4)CC3)c2cc1Cl | -20.0% | 28.8% | -0.2% | x | 18.0% | -1.8%
Cn1c(SCc2c(Cl)cccc2Cl)nnc1-c1cccs1 | -8.3% | 12.6µM* | 0.0% | i | u | -0.9%
COCc1nnc(NC(=O)CCc2ccccc2)s1 | -7.0% | 24.9% | -0.4% | >76.9 | x | 1.5%
Nc1nonc1-c1nc2ccccc2n1CC(=O)N1CCN(c2ccc(F)cc2)CC1 | -6.8% | 25.1µM* | 0.0% | >76.9 | u | -2.7%
Cc1onc(-c2ccccc2Cl)c1C(=O)Nc1cccc(-c2cn3cccnc3n2)c1 | -13.8% | 6.6% | -2.1% | 11.4* | 20.8% | -1.4%
CNC(=O)[C@H]1O[C@H](n2cnc3c(NCc4cccc(I)c4)nc(Cl)nc32)[C@@H](O)[C@@H]1O | 15.8µM* | -18.4% | -3.0% | x | 4.3% | -1.5%
CCOc1ccc(-n2c(=S)sc3c(=O)[nH]c(SCC(=O)NCc4ccco4)nc32)cc1 | -15.8% | 9.3% | -1.5% | >76.9 | 16.4% | -2.7%
COc1ccc(C(=O)Nn2c(SCC(=O)NCc3ccco3)nc3ccccc3c2=O)cc1 | u | 20µM* | -6.8% | >76.9 | u | -2.0%
CNC(=O)[C@@H]1O[C@@H](n2cnc3c(NCc4cccc(I)c4)ncnc32)[C@H](O)[C@@H]1O | u | 7.4% | 1.4% | x | x | -0.3%
N#Cc1ccc(CN2CCC3(CC2)CCN(C(=O)c2csnn2)CC3)cc1 | -24.5% | u | -1.0% | x | u | -1.2%
CCOc1ccc(-c2cc(C(=O)N/N=C/c3ccc(O)c(OC)c3)[nH]n2)cc1 | x | -11.7% | 0.3% | x | -7.5% | 0.3%
SMILES | ERK AVP inh | HEK293 cAMP ctrl | Caspase-7 inhib | GBA mod | TSHR agonist | Casp1 inh
C[C@@](Cc1ccccc1)(NC(=O)CN)c1ccccc1 | -23.7% | 5.1% | 0.0% | x | 21.5% | 1.7%
O=C(COc1ccc(Br)cc1CO)Nc1ccc(F)cc1 | 39.8µM* | -1.1% | -0.4% | >76.9 | -5.7% | -2.0%
CNC(=O)c1cc2c(cn1)[nH]c1ccccc12 | -16.1% | u | -1.0% | x | u | -3.1%
CCN(CC)C(=O)c1sc2nc(-c3ccc(OC)cc3)cn2c1C | 21.5% | 15.8µM* | 2.1% | >76.9 | u | -1.9%
Cc1ccc(C)c(NC(=O)c2ccc3c(c2)N(Cc2ccc(F)cc2)C(=O)CS3=O)c1 (stereo not given) | -1.9% | 31.6µM* | -1.9% | x | u | -3.3%
CCn1c(=S)sc2c(=O)n(-c3ccccc3)c(SC)nc21 | u | 25.1µM* | -2.4% | i | u | -7.9%
N/C(CSc1nc(-c2ccccc2)c(-c2ccccc2)o1)=N\O | 31.6µM* | u | -4.2% | x | u | -5.4%
CN1CCN(Cc2nc(N)nc(Nc3ccc4c(c3)OCCO4)n2)CC1 | 6.3% | -4.0% | 0.2% | >76.9 | 0.0% | -1.0%
C=CCSc1nc(O)c(CC)c(=O)n1C(C)CC (stereo not given) | -6.7% | 20.1%[11.4 µM] | 0.8% | x | 12.8%[11.4 µM] | -1.9%
N#Cc1nc(COc2ccc(Br)cc2)oc1N1CCCCCC1 | u | 25.1µM* | -2.1% | x | u | -1.2%
C#CCCCO/N=C1/C[C@@H](O)[C@@H](O)[C@@H]2[C@@H]3C(=O)N(Cc4ccc5c(c4)OCO5)C(=O)[C@H]3CC[C@H]12 | 9.0%[11.5 µM] | -1.7%[11.4 µM] | -0.6%[11.5 µM] | x | -7.3%[11.4 µM] | -2.5%[11.5 µM]
CCN1CCN(c2ccc(NC(=O)c3cccnc3)cc2Cl)CC1 | 11.5% | 12.9% | 1.3% | 6.35* | -7.1% | -0.4%
COc1cccc(N(C(=O)c2cccs2)c2nc3ccccc3s2)c1 | -5.7% | 12.6µM* | -1.2% | >76.9 | u | -1.2%
CC(C)(C)NC(=O)c1ccccc1-c1nc(-c2ccccc2Cl)no1 | 25.0% | 15.8µM* | 0.6% | >76.9 | u | -2.6%
Cc1cccc(CNc2cc(-c3ccoc3)ncn2)c1 | u | 15.0% | -9.9% | x | 16.3% | -8.4%
